# Measurements from PubChem BioAssay (Tox21).
# Results filed as inconclusive are left out. A number with no mark means an inactive call. Activity calls are given as the source filed them. The call rests on the fitted dose curve; in most records, active means well fitted curve in the direction sought with a large enough effect in the repeat runs; inconclusive means weak or mixed curves; inactive means no such curve, though single readings can be large; an effect the other way counts as inactive or inconclusive.
# Assay: qHTS RealTime-Glo MT Cell Viability Assay in HepG2 cells - 40 hour (AID 1224870); further: nearly all actives have a fitted effect of over 50% in size
# Settings: RealTime-Glo luminescence; series mostly up to 76.8 µM; activity change, negative = cytotoxic: at the top concentration
# In short: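 Real-time viability: cells seeded at 600 per well together with NanoLuc and cell-permeant prosubstrate, compounds added after 5 h incubation. Luminescence tracked at 0, 8, 16, 24, 32 and 40 h of exposure.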
# On the % scale 0 is the no-effect control and ±100 the full control effect; potency means the concentration at half of the fitted maximal effect.
Structure (SMILES),"activity change, negative = cytotoxic",Potency
CCCCN(CCCC)C(=S)SSC(=S)N(CCCC)CCCC,13.3%,
Nc1ccc(Cl)cc1[N+](=O)[O-],-5.07%,
CC(C)c1nnc2ccc(-c3ocnc3-c3cc(F)ccc3F)cn12,0.97%,
Cc1cc(O)c(C(C)C)cc1Cl,,inactive
NC(=O)N(O)[C@@H]1COc2cc(OCc3ccccc3)ccc21,-14.5%,
CN1CCCN=C1/C=C/c1cccs1,2.38% [at 35.3 µM],
CC(=O)[C@H]1CC[C@H]2[C@@H]3C=CC4=CC(=O)CC[C@@]4(C)[C@@H]3CC[C@]12C,-5.39% [at 35.3 µM],
O=C(O)c1c(O)c(-c2ccccc2)nc2ccccc12,2.79% [at 35.3 µM],
O=C(CCCCCCC(=O)Nc1ccccc1)NO,,4.77 µM (active)
Cc1ccnc2ccccc12,-0.437%,
CO[C@@]12[C@H](COC(N)=O)C3=C(C(=O)C(C)=C(N)C3=O)N1C[C@@H]1N[C@@H]12,,5.35 µM (active)
Cc1cc(S(=O)(=O)O)ccc1N=Nc1c(O)ccc2ccccc12,-19.6%,
CC(C)(CCl)c1ccccc1,-1.12%,
c1cc[c]([Bi]([c]2ccccc2)[c]2ccccc2)cc1,-11.6%,
CC1C2CC(CC2C2CCCC(O)C2)C1(C)C (stereo unspecified),-9.16%,
CC1=C(/C=C/C(C)=C\C=C\C(C)=C\C(=O)O)C(C)(C)CCC1,-15.7%,

# Assay: A CellTox Green Cytotoxicity Assay to monitor cytotoxicity in HEK293 cells - 40 hour (AID 1224871); further: nearly all actives have a fitted effect of over 45% in size
# Settings: CellTox Green fluorescence; series mostly up to 76.8 µM; cytotoxicity increase: at the top concentration
# In short: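 Nonlytic real-time cytotoxicity: HEK293 + CellTox Green reagent plated, 5 h preincubation, pintool compound addition (23 nL in DMSO), 37 C for 40 h, fluorescence measured at successive time points.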
Structure (SMILES),cytotoxicity increase,Potency
OCC1CC=CCC1 (stereo unspecified),-9.6%,
NC(=O)Cn1c(=O)cc(CCN2CCN(c3nccc4sccc34)CC2)c2ccc(F)cc21,17%,
CC(CCO)CCc1ccccc1 (stereo unspecified),-1%,
Cc1nccn1-c1ccc(Sc2cccc(C3(C(N)=O)CCOCC3)c2)cc1,10.7%,
CCCc1c(OCCCOc2ccc(OCC(=O)O)cc2)ccc(C(C)=O)c1O,15.5%,
CCC(=O)Oc1ccc(/C(CC)=C(\CC)c2ccc(OC(=O)CC)cc2)cc1,-5.76%,
C[N+](C)(C)CCOC(N)=O,-16.3% [at 35.3 µM],
CCOC(=O)N1CCC(n2c(=O)[nH]c3cc(Cl)ccc32)CC1,3.57% [at 35.3 µM],
CCOC(=O)[C@@H](C)Oc1ccc(Oc2nc3ccc(Cl)cc3o2)cc1,26.7%,
COCCOC(=O)C1=C(C)NC(C)=C(C(=O)OC/C=C/c2ccccc2)C1c1cccc([N+](=O)[O-])c1 (stereo unspecified),-0.512% [at 35.3 µM],
Brc1cc(-c2ccc(Br)c(Br)c2Br)cc(Br)c1Br,2.58% [at 35.3 µM],
CCC(C(=O)OCCN(CC)CC)c1ccccc1 (stereo unspecified),11.1% [at 35.3 µM],
Nc1ccc(Cl)cc1[N+](=O)[O-],24.9%,
CC(C)c1nnc2ccc(-c3ocnc3-c3cc(F)ccc3F)cn12,-20.9%,
Cc1cc(O)c(C(C)C)cc1Cl,,38.9 µM (active)
CN1CCCN=C1/C=C/c1cccs1,-7.44% [at 35.3 µM],
O=C(O)c1c(O)c(-c2ccccc2)nc2ccccc12,4.14% [at 35.3 µM],
O=C(CCCCCCC(=O)Nc1ccccc1)NO,19.6% [at 35.3 µM],
Cc1ccnc2ccccc12,-2.26%,
CO[C@@]12[C@H](COC(N)=O)C3=C(C(=O)C(C)=C(N)C3=O)N1C[C@@H]1N[C@@H]12,17.9% [at 35.3 µM],
Cc1cc(S(=O)(=O)O)ccc1N=Nc1c(O)ccc2ccccc12,-17.8%,
CC(C)C(OC(=O)c1ccccc1)C(C)(C)COC(=O)c1ccccc1 (stereo unspecified),12.4%,
CC(C)(CCl)c1ccccc1,4.38%,
c1cc[c]([Bi]([c]2ccccc2)[c]2ccccc2)cc1,13.6%,
CC1C2CC(CC2C2CCCC(O)C2)C1(C)C (stereo unspecified),,49 µM (active)
